{
  "source": "PubChem BioAssay AID1508600",
  "about": "(Functional Genomics Laboratory (NCATS/FGL), 2020)",
  "note": "The campaign covered roughly 53,000 sequences. About 3,700 (7%) were called active. The sample as a whole holds a higher share of actives than the screen did. A number with no mark means an inactive call.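 How the source made its calls: active means gene knockdowns whose robust z-score for IL-1 alpha signal is at least 2 or at most -2, so actives lie on both sides; inactive means the rest.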",
  "data": [
    {"assay": "Components of the Cytosolic LPS Sensing Pathway: Gene Identification via Genome-wide siRNA Screen;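 further: robust z of the log signal after scaling to non-targeting control siRNA wells of the plate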", "settings": "RAW264.7 macrophages, IL-1a HTRF, actives lie on both sides, screened at 100 nM (by protocol), cells primed 5 h with Pam3CSK4 first", "in_short": "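IL-1a HTRF of supernatants after 24 hour LipidA transfection of Pam3CSK4-primed (5 hours) RAW264.7 cells, 48h post-siRNA transfection (100 nM). Scores: percent of plate negative-control median, then log-based robust z-score.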", "values": [
      {"sequence": "GGAUGACAUGUCAUCAAAGTT against Vmn1r89", "z-score": -1.38},
      {"sequence": "GCUUGUGCGAGUGUUGGAUTT against Has1", "z-score": "2.21 (active)"},
      {"sequence": "GCUACUCCUUAGAACACGGTT against Spry1", "z-score": 0.839},
      {"sequence": "GGUCUUUGUACAUCAAUGUTT against Zfp677", "z-score": -0.241},
      {"sequence": "GGAUUUAGGCUACUUUUUCTT against Art4", "z-score": -0.387},
      {"sequence": "GAUGGAGAAACUGAAGAAGTT against Olfml2a", "z-score": -0.117},
      {"sequence": "GGAUAGAUUUUAGGUAUUGTT against Htr5b", "z-score": -0.475},
      {"sequence": "CGGUCUUUAUUACAUAAUCTT against Ptpro", "z-score": -0.757},
      {"sequence": "GGCUGGUCUCCAAACCCAATT against F13b", "z-score": 0.229},
      {"sequence": "GGGAGAAACCUGUGCAAAUTT against Serpinb6c", "z-score": 0.459},
      {"sequence": "GGGUAUAGAGUCAAUCUGATT against Gfm2", "z-score": -0.381},
      {"sequence": "GGCAUUGAGAUGAAAUGAATT against 4933427E11Rik", "z-score": "-2.5 (active)"},
      {"sequence": "GGAAUUUAUUCACCCAGACTT against Sirt2", "z-score": -1.51},
      {"sequence": "GGAGCUUACAUGGUCCCUATT against Prss37", "z-score": -0.238},
      {"sequence": "GGCUCAGGACUUUGUCUACTT against Lhx4", "z-score": -1.19},
      {"sequence": "GGCUUUUGACUUUACCCUATT against Acy3", "z-score": -1.3},
      {"sequence": "GCAGCAUGAAUCACACCUUTT against Dtd2", "z-score": -1.29},
      {"sequence": "GGAUCCUGAACGAAAAAGGTT against Med19", "z-score": -0.0986},
      {"sequence": "GGGAUUUCGAGAGACUAGCTT against Dock9", "z-score": -0.487},
      {"sequence": "CCCUAGAGAUGGUGGGUCUTT against Olfr934", "z-score": -0.484},
      {"sequence": "GGAUUUUCAUCGUGCUUUGTT against Necab3", "z-score": 1.23},
      {"sequence": "AAACAGUCAUUUCCUAUAGTT against Olfr1502", "z-score": "-2.04 (active)"},
      {"sequence": "GGGAAACAAAAAAGAUUUCTT against Ptpn13", "z-score": 0.619},
      {"sequence": "GGUUGUCUUUCUACUCGGGTT against Plpp1", "z-score": 1.37},
      {"sequence": "GGAAAAAUGACUGAUCUCUTT against Unc5c", "z-score": -0.0354},
      {"sequence": "CCCAUUCACUCAUCACAUGTT against F630003A18Rik", "z-score": -1.4},
      {"sequence": "GGGCAGCUCAUGUCCUAUATT against Scfd2", "z-score": -0.421},
      {"sequence": "GGAGCAUGUCUUUAAGAAGTT against Stac", "z-score": -1.15},
      {"sequence": "GAAGGCCAAUGAUCGGGAGTT against Neurog3", "z-score": "-2.1 (active)"},
      {"sequence": "GCUACAGUUUGUGGGUGACTT against Zmynd15", "z-score": 0.11},
      {"sequence": "GCAAGAAAACCUUAGCUCATT against Trpm2", "z-score": -0.518},
      {"sequence": "GGGUGUACAGAGGAUCCGATT against Atp2a3", "z-score": 0.187},
      {"sequence": "CUCUAUCUCAUUGCAGUCCTT against Olfr671", "z-score": -0.0809},
      {"sequence": "GGGCAUUGAAGCAAAUAUATT against Tmprss15", "z-score": 0.323},
      {"sequence": "GGGAAGAUCUUCAGGAAAATT against Cbr3", "z-score": 1.1},
      {"sequence": "CCGUACAUCGAGAAAUACATT against Hal", "z-score": "2.36 (active)"},
      {"sequence": "GCGAGAGUCACAAAGUGCATT against Rcc1l", "z-score": 1.35},
      {"sequence": "GCUAUGCUGUUUUAUGUGATT against Synpr", "z-score": 0.212},
      {"sequence": "GGACAAGAAGGAAAAGAAATT against Brd4", "z-score": "-3.25 (active)"},
      {"sequence": "GGAGUAAAAAUGAGUAUGATT against Abcg3", "z-score": 0.534},
      {"sequence": "GCGACAAAUCAAAAAGGCCTT against Dnajb9", "z-score": -0.0942},
      {"sequence": "CCCGAGAUGAGGAACUUUUTT against Ndnf", "z-score": -0.359},
      {"sequence": "GCCGUCAUCAUGGAAGGUUTT against Bace1", "z-score": 0.0589},
      {"sequence": "GCGAGUAGGACCAGUGAAATT against Xpo1", "z-score": "-2.67 (active)"},
      {"sequence": "GGUUGAAUCCUAAGAAUGUTT against Edc3", "z-score": 0.39},
      {"sequence": "GGCGAUAGACGAGUAUCAGTT against Aida", "z-score": 0.41},
      {"sequence": "GCUGCAUCUAAAGCCUUAATT against Olfr661", "z-score": 1.41},
      {"sequence": "GCUCUUGAAAUUUCACUCUTT against Ide", "z-score": "2.1 (active)"},
      {"sequence": "GGCCAAGAAGACAAGAAAATT against Ddx54", "z-score": 0.502},
      {"sequence": "GGUGAUGAAAGGGAAUGGCTT against Rnf25", "z-score": "-2.53 (active)"},
      {"sequence": "GGGCUAAUAUACAGAAAUATT against Rrm2b", "z-score": -0.126},
      {"sequence": "GCAUGAAAAGGUAUUACUCTT against Exoc6", "z-score": 0.734},
      {"sequence": "CGUGUGGUGUUGGUAUCAGTT against Spaca1", "z-score": 0.853},
      {"sequence": "GCAACUAUCCACUCUCUGCTT against Emg1", "z-score": 0.977},
      {"sequence": "GUGGGAAUUCUGAAAAAUATT against Vmn1r231", "z-score": 0.301},
      {"sequence": "GGAUGUAUGCCAAAGAAUUTT against Fmo5", "z-score": -0.0456},
      {"sequence": "GGAGAAUCUGGUCUGGGUATT against Septin4", "z-score": 1.04},
      {"sequence": "CCGACAUUCGAGUUUUGCGTT against Rrp9", "z-score": -0.532},
      {"sequence": "CCCGAGAAUACACCAUCAATT against Rpl31", "z-score": 0.347},
      {"sequence": "GGUUCAGUAUAUCAUCUCUTT against Zfp335", "z-score": "2.69 (active)"},
      {"sequence": "GGAAACUUUAGCAUGAAUGTT against Hmgxb4", "z-score": -0.335},
      {"sequence": "GCUACACCCGCAUGACAAATT against Trit1", "z-score": "2.43 (active)"},
      {"sequence": "GGUCUGAUUGUCCUCUCUUTT against Slc35b4", "z-score": "3.25 (active)"},
      {"sequence": "GCACCUUUGAAUGUGAAGUTT against Ccl2", "z-score": -0.408},
      {"sequence": "GGACCUGGAGAAAUUGAAGTT against Nlrp6", "z-score": 1.82},
      {"sequence": "GAGCCAAAUCAGGAACAGCTT against Trim29", "z-score": 1.4},
      {"sequence": "GGUGAAUUUCCUUCUACAUTT against Tas1r1", "z-score": -1.56},
      {"sequence": "GGAAAGGUCAAGAGAAUUUTT against Strn3", "z-score": -1.16},
      {"sequence": "CCUGUAUGGAGUAAUGGAATT against Eif4ebp3", "z-score": 0.13}
    ]}
  ]
}
